# HEK293 tox = cytotoxic in the GLP-1 receptor inverse agonist counter-screen; HEK293 cAMP-luciferase reporter cells, luminescence, 24 h; AID 624418; 0.13% of 410,000 active; Potency, µM (highest dose often 38.3 µM), for inactives: top-dose activity change, negative = inhibition, hits mostly inhibitors;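 note: loss of luciferase light is scored as toxicity; % is set by controls: 0 for no effect and ±100 for the full control effect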
#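 Compound-treated cells are incubated 24 hr at 37 deg C under 5% CO2 after a 12 hour attachment period, then luciferase detection reagent is added and luminescence is measured following 12 min at room temperature; lowered signal indicates toxicity.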
# GLP1R inv ag = inverse agonists of human GLP-1 receptor. Potency, µM (series often up to 38.3 µM), for inactives: at the top dose activity change, negative = inhibition, most hits filed as inhibitors. P43220. 1.6% of 410,000 active. HEK293 GLP-1R CRE-luciferase, luminescence, 24 h; GLP-1R form is constitutively active; note: % is set by controls: 0 for no effect and ±100 for the full control effect; nearly all actives have a fitted effect of over 55% in size
# Target sequence (P43220 whole entry, looked up): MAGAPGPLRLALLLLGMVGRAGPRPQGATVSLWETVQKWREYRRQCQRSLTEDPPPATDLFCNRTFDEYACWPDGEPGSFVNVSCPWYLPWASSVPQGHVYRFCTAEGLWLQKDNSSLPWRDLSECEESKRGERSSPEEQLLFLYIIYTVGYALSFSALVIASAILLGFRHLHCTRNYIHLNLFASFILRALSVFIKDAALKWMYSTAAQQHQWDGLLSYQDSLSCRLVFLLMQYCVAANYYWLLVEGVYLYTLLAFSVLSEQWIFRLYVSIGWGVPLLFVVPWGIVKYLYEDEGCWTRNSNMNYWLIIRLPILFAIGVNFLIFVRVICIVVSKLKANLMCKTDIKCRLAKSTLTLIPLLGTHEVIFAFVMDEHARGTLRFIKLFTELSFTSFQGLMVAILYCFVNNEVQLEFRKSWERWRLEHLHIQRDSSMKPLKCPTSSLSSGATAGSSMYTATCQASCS
#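 HEK293 cells stably co-expressing a cAMP-responsive luciferase reporter and constitutively active GLP-1R were seeded, incubated 12 h, then exposed to compounds for 24 h at 37 C. Luminescence was read 12 min after detection reagent; inverse agonists lower signal.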
# GLP-1R agonist = GLP-1 receptor (human) agonism | HEK293 GLP-1R CRE-luciferase, luminescence, 4-6 h; cells express a hypersensitive GLP-1R form | Potency, µM (highest dose often 45.6 µM), for inactives: top-dose activation, actives largely listed as activators | 0.007% of 380,000 active | AID 624172; note: % of control where 0% means no effect
# PTHR1 agonist = activates the human parathyroid hormone receptor PTHR1; Q03431; HEK293 GP2 PTHR1 cells, GloSensor cAMP luminescence, 1 h; Potency, µM (highest dose often 115 µM), for the others: at the top dose activation, hits mostly activators; 0.075% of 410,000 active; AID 743266; note: nearly all actives have a fitted effect of over 55% in size
#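 HEK-293-derived GP2 cells expressing PTHR1 and a GloSensor cAMP reporter, 3,000/well, plated overnight, given luciferin plus IBMX (each 0.5 mM as added) for 1 h at 37 °C, then compound for 1 h at 37 °C. Luminescence was read after 15 min at room temperature.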
# Active calls of the source: *; i = inactive; ? = inconclusive; . = no result given; ! = a repeat was not active; [ ] = another dose, or the depositor's remark. In the library only some 1.7% were active in any assay of this set; here they are far more common. Calls come from the whole dose curve; as a rule, active = well fitted curve in the direction sought with a large enough effect; inconclusive = small, poorly fitted or top-dose-only effect, or another doubt; inactive = no such curve, though single readings can be large; an effect the other way counts as inactive or inconclusive. Potency is the fitted concentration of half-maximal effect.
SMILES,HEK293 tox,GLP1R inv ag,GLP-1R agonist,PTHR1 agonist
Cc1ccc(C)c(Cn2c(=O)n(CCCCC(=O)NCc3ccccc3Cl)c(=O)c3ccccc32)c1,1%,13%,0%,-19%
Cc1cc2c(cc1C)CSC(c1ccccc1O)SC2,-17%,-41%,-8%,i
COc1cc(CCc2ccccc2)c(C(=O)O)c(O)c1CC=C(C)C,-11%,10µM*,-1%,-92%
CCNc1nc(NC(C)C)nc(SCCOc2ccc(C)cc2)n1,-1%,7.9µM*,33%,i
CO/N=C1\C[C@]2(C[C@@H]3C[C@H](C/C=C(/C)C[C@@H](C)/C=C\C=C4\CO[C@@H]5[C@@H](O)C(C)=C[C@@H](C(=O)O3)[C@]45O)O2)O[C@@H](/C(C)=C/C(C)C)[C@H]1C,.,.,-5%,.
CC(C)Oc1ccc(C(=O)Nc2nc3ccccc3[nH]2)cc1,-2%,1.1µM*,1%,-39%
CCC(=O)O[C@]1(C(=O)CCl)[C@@H](C)CC2C3C[C@H](F)C4=CC(=O)C=CC4(C)[C@@]3(F)C(O)CC21C (some centres not stated),.,.,-1%,.
CC(C)N(Cc1ccccc1)S(=O)(=O)c1ccc(-c2cc(C(F)(F)F)on2)s1,-1%,?,.,-21%
CCN(CC)c1ccc(C(=O)Nc2cccc(F)c2)cc1,-29%,5.6µM*,25%,-14%[57.5 µM]
Brc1cc2c(cc1C1OCCO1)OCO2,9%,-18%,-2%,i
CCC(C)Sc1ccc(-c2nc3cc(C)ccn3c2NC2CCCCC2)cc1 (configuration not stated),6%,10µM*!,0%,i
Oc1c(C(c2ccc(Cl)cc2)N2CCCC2)cc(Cl)c2cccnc12 (configuration not stated),?,5.6µM*,-2%,-17%
O=C(c1nn(Cc2ccccc2)c(=O)c2ccccc12)N1CCN(C/C=C/c2ccccc2)CC1,-18%,7.9µM*,15%,-12%[57.5 µM]
CCCSc1nc2sc3c(c2c(=O)n1CC)CC(C)(C)OC3,-13%,10µM*,20%,-5%
O=C(Nc1ccncc1)C1CCCN(S(=O)(=O)c2cccc3cccnc23)C1 (configuration not stated),-24%,1.8µM*,8%,-15%
CC(C)(C)c1ccc(NC(=O)NC2CCCc3ccccc32)cc1 (configuration not stated),-15%,3.2µM*,6%,i
Cc1ccc(CSCC(=O)N2CCN(c3ccccc3F)CC2)cc1,-1%,?,.,-32%
Cc1ccc(Cl)cc1N1CCN(C(=O)c2cnn(C)c2C2CCN(C(=O)OC(C)(C)C)CC2)CC1,-20%,10µM*,.,-24%
COc1ccc(CNC(=O)c2cc3cccc4c3n2CC(C)S4)cc1OC (configuration not stated),-1%,-11%,.,i
CC1CCCC(C)N1CC(O)COC1CCC(C(C)(C)C)CC1 (configuration not stated),?,?,-4%,28%
COc1cc(OC)c(NC(=O)CSCc2nc(-c3ccc(OC)c(OC)c3)no2)cc1Cl,2%,7%,.,-2%
COC1CC(O[C@H]2/C(C)=C/CC3CC(C[C@]4(CCC(C)C(C5CCCCC5)O4)O3)OC(=O)[C@H]3C=C(C)/C(=N/O)C4OC/C(=C\C=C\[C@@H]2C)[C@@]43O)OC(C)C1O (some centres not stated),.,.,-5%,.
COC(=O)C(CCSC)Nc1ncnc2onc(-c3ccc(F)cc3)c12 (configuration not stated),5%,-6%,.,-24%
COc1cc(C(=O)Oc2ccccc2/C=N/NC(=O)c2ccc(C)c(Cl)c2)cc(OC)c1OC,?,-2%,-4%,i
CCOC(=O)c1c(-c2ccccc2)oc2ccc(NS(=O)(=O)c3ccc(C)cc3C)cc12,-4%,?,.,-15%
SMILES,HEK293 tox,GLP1R inv ag,GLP-1R agonist,PTHR1 agonist
COc1cc2c(cc1OC)/C(=C/c1ccc(Br)cc1)C(=O)OC2,12%,11µM*,11%,i
COc1cccc(/C=N/Nc2nc(Nc3ccc([N+](=O)[O-])cc3)nc(N3CCCC3)n2)c1O,?,2.8µM*,-2%,-4%
O=C(N/C=N/OCc1cccc(C(F)(F)F)c1)N1OC[C@@H]2COc3ccc4ccccc4c3[C@@H]21,29%,5.6µM*,-6%,i
COC(=O)c1[nH]c2ccc(C)cc2c1NC(=O)CN1CCN(Cc2ccccc2)CC1,?,?,-2%,i
COc1cccc(NC(=O)CN(C)C(=O)c2ccc(-c3ccccc3Cl)o2)c1,-6%,8.9µM*,7%,-42%
CC(=O)c1ccc(OCC(O)COc2ccc(C(C)=O)cc2)cc1,12%,12%,1%,i
c1ccc(-n2ncc3c(N4CCCCC4)ncnc32)cc1,4%,4µM*,-5%,-92%
CC1=Nc2cc(C(=O)NCc3ccccc3Cl)ccc2Sc2c(C)ccc(C)c21,-24%,?,8%,i
N=C(N)c1ccc(OCCCOc2ccc(C(=N)N)cc2)cc1,.,.,3%,.
Fc1ccc(CNc2ncnc3c2c(-c2ccccc2)cn3-c2ccccc2)cc1,-2%,?,.,i
COc1cc2nc(Nc3ccc(C)c(Cl)c3)nc(N)c2cc1OC,?,3.2µM*,0%,-18%
Cc1ccc(SCc2cn3ccccc3n2)cc1,?,?,11%,-11%
Cc1ccc(S(=O)(=O)N2C(c3ccc(Cl)c(Cl)c3)CC=C(C(=O)O)C2c2ccc(Cl)cc2)cc1 (configuration not stated),-24%,?,.,i
CCn1c(=O)c2sccc2n2c(CCC(=O)NCc3ccc(Cl)cc3)nnc12,-4%,11%,.,-42%
O=C(CC1C(=O)OCCN1Cc1ccccc1)Nc1cccc(Cl)c1 (configuration not stated),7%,-8%,.,-29%
O=C(CSc1nc2c([nH]c3ccccc32)c(=O)n1-c1ccccc1)c1ccc(Cl)cc1,10%,9%,.,i
CC1=C(C(=O)OCCOc2ccccc2)C(c2ccc(C)o2)C2=C(CC(C)(C)CC2=O)N1 (configuration not stated),10%,7.9µM*,-1%,-18%[57.5 µM]
COc1c(C)c2c(c(O)c1CC=C(C)CCC(=O)OCCN1CCOCC1)C(=O)OC2,.,.,-5%,.
COc1cc(C(=O)OC(COCCC(C)C)CN2CCOCC2)cc(OC)c1OC (configuration not stated),.,.,-1%,.
COc1cccc(CNc2sc3c(c2C(=O)Nc2ccc(OC)cc2OC)CCC3)c1,-4%,-19%,.,i
O=C(CS(=O)Cc1ccco1)NCC=CCOc1cc(CN2CCCCC2)ccn1 (configuration not stated),.,.,-1%,.
Cc1cc(C)c(N2CCN(S(=O)(=O)N3CCCCCC3)CC2)c(C)c1,18%,10µM*,-18%,-5%
COc1ccc(CCCc2nnc(SCC(=O)Nc3cccc(C)c3)o2)cc1C,-8%,-4%,.,-41%
Cc1ccc(C(=O)CC2(O)C(=O)N(CCc3ccccc3)c3ccc(Br)cc32)o1 (configuration not stated),-30%,7.9µM*,2%,i
Cc1cccc(N(C)C(CNS(=O)(=O)c2ccccc2)c2ccccc2)c1 (configuration not stated),4%,10µM*,.,-30%
Cc1ccc(SCc2nc(-c3ccc(C(=O)NCCc4ccc(Cl)cc4)cc3)oc2C)cc1,3%,9%,.,-6%
O=C1C(=C(c2ccccc2)c2ccccc2)Nc2ccccc21,?,3.2µM*,1%,-32%[57.5 µM]

# Assay outcomes deposited in PubChem by National Center for Advancing Translational Sciences (NCATS).
